Laboratory results taken from PubChem BioAssay (NCI).
This is part of a sample that, as a whole, favours compounds with a hit. Of some 83,000 tested, about 20% had one in any assay.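 The test compound was applied at a single concentration to cells in 96-well plates for 48 hours, and percent growth was recorded.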 The source made the active and inactive calls. The calls were made as follows: active = growth percent below 10; inactive = the rest.

How the values were obtained:
Experiment in all cases: NCI-60 one-dose screen, 48 h (100 = growth as untreated, 0 = no growth, -100 = all killed)
Conditions in all cases: 10 µM unless noted
SR leukemia = test system: SR leukemia
RPMI-8226 leukemia = test system: RPMI-8226 leukemia
OVCAR-8 ovarian = test system: OVCAR-8 ovarian
OVCAR-5 ovarian = test system: OVCAR-5 ovarian
OVCAR-4 ovarian = test system: OVCAR-4 ovarian
SK-OV-3 ovarian = test system: SK-OV-3 ovarian
IGROV1 ovarian = test system: IGROV1 ovarian
OVCAR-3 ovarian = test system: OVCAR-3 ovarian
HS 578T breast = test system: HS 578T breast
NCI/ADR-RES ovarian = test system: NCI/ADR-RES ovarian
T-47D breast = test system: T-47D breast
BT-549 breast = test system: BT-549 breast
MDA-MB-435 melanoma = test system: MDA-MB-435 melanoma
SW-620 colon = test system: SW-620 colon
MCF7 breast = test system: MCF7 breast
HCT-116 colon = test system: HCT-116 colon
HCC-2998 colon = test system: HCC-2998 colon
KM12 colon = test system: KM12 colon

Measured: growth

COc1ccc(-c2nc3c(c(-c4ccc(Cl)cc4)nn3-c3ccccc3)c(-c3ccc(O)cc3)c2C#N)cc1
active: SR leukemia -29.9% | RPMI-8226 leukemia -33%
inactive: OVCAR-8 ovarian 61.3% | OVCAR-5 ovarian 78.9% | OVCAR-4 ovarian 47.5% | SK-OV-3 ovarian 84.5% | IGROV1 ovarian 72.4% | OVCAR-3 ovarian 34.1% | HS 578T breast 24.6% | NCI/ADR-RES ovarian 54.6% | T-47D breast 24.6% | BT-549 breast 54.4% | MDA-MB-435 melanoma 44.3% | SW-620 colon 48.5% | MCF7 breast 13.6% | HCT-116 colon 12% | HCC-2998 colon 70.3% | KM12 colon 34.4%

CS(=O)(=O)c1ccc(Cl)c([N+](=O)[O-])c1
inactive: SR leukemia 18.6% | RPMI-8226 leukemia 70.3% | OVCAR-8 ovarian 107% | OVCAR-5 ovarian 108% | OVCAR-4 ovarian 111% | SK-OV-3 ovarian 104% | IGROV1 ovarian 38.5% | HS 578T breast 73.3% | NCI/ADR-RES ovarian 101% | T-47D breast 104% | BT-549 breast 111% | MDA-MB-435 melanoma 99.1% | SW-620 colon 67.9% | MCF7 breast 107% | HCT-116 colon 105% | HCC-2998 colon 109% | KM12 colon 75.3%
active: OVCAR-3 ovarian 9.6%

Oc1c(C(Nc2cccc3ccccc23)c2ccccc2)ccc2cccnc12 (centres undefined)
active: SR leukemia 3.7% | NCI/ADR-RES ovarian 4.58% | BT-549 breast -16.1%
inactive: RPMI-8226 leukemia 37.6% | OVCAR-8 ovarian 25% | OVCAR-5 ovarian 49.8% | OVCAR-4 ovarian 11.4% | SK-OV-3 ovarian 49.6% | IGROV1 ovarian 21.5% | OVCAR-3 ovarian 22.4% | HS 578T breast 63.5% | T-47D breast 49.1% | MDA-MB-435 melanoma 42.3% | SW-620 colon 37.6% | MCF7 breast 25.8% | HCT-116 colon 15.6% | HCC-2998 colon 27.5% | KM12 colon 36%

O=C1NN(C(=O)c2ccccc2)C(c2ccc(Cl)c(Cl)c2)=C/C1=C\c1ccccc1[N+](=O)[O-]
inactive: OVCAR-8 ovarian 30.3% [6.75 µM] | OVCAR-4 ovarian 12.2% [6.75 µM] | SK-OV-3 ovarian 37.1% [6.75 µM] | IGROV1 ovarian 19.3% [6.75 µM] | OVCAR-3 ovarian 15.9% [6.75 µM] | HS 578T breast 30.8% [6.75 µM] | NCI/ADR-RES ovarian 17.7% [6.75 µM] | T-47D breast 27.6% [6.75 µM] | MDA-MB-435 melanoma 58.5% [6.75 µM] | SW-620 colon 13.7% [6.75 µM]
active: SR leukemia 6.01% [6.75 µM] | RPMI-8226 leukemia 2.27% [6.75 µM] | OVCAR-5 ovarian -18.6% [6.75 µM] | BT-549 breast -7.17% [6.75 µM] | MCF7 breast 8.91% [6.75 µM] | HCT-116 colon 5.02% [6.75 µM] | HCC-2998 colon -20.5% [6.75 µM] | KM12 colon 4.6% [6.75 µM]

COc1cc2ncnc(Nc3ccc(S(=O)(=O)Nc4nccs4)cc3)c2cc1OCCCN1CCOCC1
inactive: SR leukemia 108% | RPMI-8226 leukemia 106% | OVCAR-8 ovarian 103% | OVCAR-5 ovarian 106% | OVCAR-4 ovarian 107% | SK-OV-3 ovarian 96.2% | IGROV1 ovarian 106% | OVCAR-3 ovarian 101% | HS 578T breast 99.9% | NCI/ADR-RES ovarian 102% | T-47D breast 106% | BT-549 breast 119% | MDA-MB-435 melanoma 101% | SW-620 colon 103% | MCF7 breast 105% | HCT-116 colon 100% | HCC-2998 colon 104% | KM12 colon 101%

CN(C)c1nc(-c2cccs2)n2nc(-c3ccc(Cl)cc3)cc2n1
active: OVCAR-4 ovarian -39.5% | SK-OV-3 ovarian -54.2% | HS 578T breast -2.48% | HCT-116 colon 6.95%
inactive: SR leukemia 58.7% | RPMI-8226 leukemia 74.3% | OVCAR-8 ovarian 11.8% | OVCAR-5 ovarian 75.6% | IGROV1 ovarian 11.9% | OVCAR-3 ovarian 14.8% | NCI/ADR-RES ovarian 38.3% | T-47D breast 30.7% | BT-549 breast 68.7% | MDA-MB-435 melanoma 63.1% | SW-620 colon 56.8% | MCF7 breast 66.2% | HCC-2998 colon 48.9% | KM12 colon 72.5%

CCOC(=O)C#Cc1c(C(=O)OCC)nnn1[C@@H]1O[C@H](COC(C)=O)[C@@H](OC(C)=O)[C@H]1OC(C)=O
inactive: SR leukemia 22.8% | RPMI-8226 leukemia 94.8% | OVCAR-8 ovarian 94.1% | OVCAR-5 ovarian 100% | OVCAR-4 ovarian 104% | SK-OV-3 ovarian 109% | IGROV1 ovarian 91.5% | OVCAR-3 ovarian 62.1% | HS 578T breast 96.2% | NCI/ADR-RES ovarian 104% | T-47D breast 60.2% | BT-549 breast 111% | MDA-MB-435 melanoma 104% | SW-620 colon 13.6% | MCF7 breast 41.8% | HCT-116 colon 92.4% | HCC-2998 colon 105% | KM12 colon 109%

COc1ccc2c(c1)OC1=C(C(=O)OC1)C2c1cc(OC)c2c(c1)OCCO2 (centres undefined)
active: SK-OV-3 ovarian -2.33% | OVCAR-3 ovarian -30.4% | MDA-MB-435 melanoma -18.1% | HCT-116 colon 4.09% | KM12 colon 2.33%
inactive: SR leukemia 27.3% | RPMI-8226 leukemia 25% | OVCAR-8 ovarian 20.7% | OVCAR-5 ovarian 32.4% | OVCAR-4 ovarian 48% | IGROV1 ovarian 19.3% | HS 578T breast 29.6% | NCI/ADR-RES ovarian 13.9% | T-47D breast 60.2% | BT-549 breast 24.6% | SW-620 colon 24.6% | MCF7 breast 10.3% | HCC-2998 colon 23%

CCCCCCCCN(CCCCCCCC)C(=O)CCl
active: IGROV1 ovarian -18.2%
inactive: SR leukemia 83.1% | RPMI-8226 leukemia 106% | OVCAR-8 ovarian 89.4% | OVCAR-5 ovarian 120% | OVCAR-4 ovarian 97% | SK-OV-3 ovarian 109% | OVCAR-3 ovarian 108% | HS 578T breast 85.1% | NCI/ADR-RES ovarian 94.7% | T-47D breast 89.7% | BT-549 breast 98.5% | MDA-MB-435 melanoma 108% | SW-620 colon 104% | MCF7 breast 99.6% | HCT-116 colon 90.8% | HCC-2998 colon 103% | KM12 colon 112%

CCSCC1CC(O)(c2ccccc2)C(c2ccccc2)C(c2ccc(F)cc2)O1 (centres undefined)
active: SR leukemia 1.33% | RPMI-8226 leukemia -16.1% | OVCAR-8 ovarian 1.93% | OVCAR-5 ovarian -2.48% | OVCAR-4 ovarian -9.01% | SK-OV-3 ovarian 6.98% | OVCAR-3 ovarian -62.9% | HS 578T breast -35.3% | NCI/ADR-RES ovarian -24.8% | T-47D breast -17.5% | BT-549 breast -12.1% | MDA-MB-435 melanoma -18.8% | SW-620 colon -25.8% | MCF7 breast 1.86% | HCT-116 colon -31.2% | HCC-2998 colon 2.23% | KM12 colon -9.64%
inactive: IGROV1 ovarian 11.2%

Clc1ccc(Cl)c(N=Cc2ccc3c(c2)OCO3)c1
inactive: SR leukemia 114% | RPMI-8226 leukemia 99.9% | OVCAR-8 ovarian 97.8% | OVCAR-5 ovarian 103% | OVCAR-4 ovarian 108% | SK-OV-3 ovarian 105% | IGROV1 ovarian 114% | OVCAR-3 ovarian 115% | HS 578T breast 109% | NCI/ADR-RES ovarian 106% | T-47D breast 101% | BT-549 breast 96.2% | MDA-MB-435 melanoma 106% | SW-620 colon 107% | MCF7 breast 108% | HCT-116 colon 104% | HCC-2998 colon 98.5% | KM12 colon 106%

COc1ccc(Cl)cc1Nc1nc(C(F)(F)F)ccc1C(=O)NN
active: SR leukemia 1.9% | RPMI-8226 leukemia 4.71% | OVCAR-4 ovarian -4.08% | SK-OV-3 ovarian 8.79% | NCI/ADR-RES ovarian 9.26%
inactive: OVCAR-8 ovarian 18.9% | OVCAR-5 ovarian 40.6% | IGROV1 ovarian 30.3% | OVCAR-3 ovarian 33.6% | HS 578T breast 95.8% | T-47D breast 29.4% | BT-549 breast 20.2% | MDA-MB-435 melanoma 40.2% | SW-620 colon 88.6% | MCF7 breast 90.4% | HCT-116 colon 38.8% | KM12 colon 38.6%

CCC(=O)NC1=C(Cl)C(=O)C(NC(=O)CC)=C(Cl)C1=O
inactive: OVCAR-8 ovarian 99.3% | OVCAR-5 ovarian 107% | SK-OV-3 ovarian 99.9% | IGROV1 ovarian 116% | HS 578T breast 135% | NCI/ADR-RES ovarian 101% | BT-549 breast 119% | MDA-MB-435 melanoma 136% | MCF7 breast 28.3% | HCC-2998 colon 103% | KM12 colon 109%
active: SR leukemia -55.1% | RPMI-8226 leukemia -34.3% | OVCAR-4 ovarian -98.5% | OVCAR-3 ovarian -94.5% | T-47D breast -54.4% | SW-620 colon -72.1% | HCT-116 colon -93.1%

COc1cccc(/C(C)=N/NC(=O)CSc2nc3ccccc3c(=O)n2CCc2ccc(S(N)(=O)=O)cc2)c1
active: SR leukemia -1.96% | RPMI-8226 leukemia 4.78% | OVCAR-8 ovarian 7.61% | OVCAR-4 ovarian -7.35% | HCT-116 colon -50.5%
inactive: OVCAR-5 ovarian 73.2% | SK-OV-3 ovarian 43.7% | IGROV1 ovarian 77.1% | OVCAR-3 ovarian 20% | HS 578T breast 29.8% | NCI/ADR-RES ovarian 74.7% | T-47D breast 40% | BT-549 breast 62.9% | MDA-MB-435 melanoma 38.4% | SW-620 colon 30.7% | MCF7 breast 20.5% | HCC-2998 colon 69.1% | KM12 colon 14%

COc1cc(OC)c2sc(-c3ccc(-n4cncc4-c4ccc(OC)c(N)c4)cc3)nc2c1
inactive: SR leukemia 73.8% | RPMI-8226 leukemia 51.8% | OVCAR-8 ovarian 84.3% | OVCAR-5 ovarian 101% | OVCAR-4 ovarian 78% | SK-OV-3 ovarian 123% | IGROV1 ovarian 98.2% | OVCAR-3 ovarian 77.4% | HS 578T breast 94.1% | NCI/ADR-RES ovarian 77.4% | T-47D breast 77.2% | BT-549 breast 75.2% | MDA-MB-435 melanoma 68.8% | SW-620 colon 89.1% | MCF7 breast 67.3% | HCT-116 colon 66% | KM12 colon 77.7%

O=c1oc2ccccc2cc1-c1cc(-c2ccc(-c3cc(-c4cc5ccccc5oc4=O)nc(-c4cc5ccccc5oc4=O)c3)cc2)cc(-c2cc3ccccc3oc2=O)n1
inactive: SR leukemia 93.7% | RPMI-8226 leukemia 98.2% | OVCAR-8 ovarian 103% | OVCAR-5 ovarian 119% | OVCAR-4 ovarian 100% | SK-OV-3 ovarian 94.3% | IGROV1 ovarian 105% | OVCAR-3 ovarian 110% | HS 578T breast 104% | NCI/ADR-RES ovarian 108% | T-47D breast 91.1% | BT-549 breast 106% | MDA-MB-435 melanoma 114% | SW-620 colon 110% | MCF7 breast 68.6% | HCT-116 colon 97% | HCC-2998 colon 110% | KM12 colon 103%

O=C(CCl)Nc1ccc2c(c1)C(=O)c1ccccc1C2=O
active: SR leukemia -10.3% | RPMI-8226 leukemia -59.1% | OVCAR-8 ovarian -27.3% | IGROV1 ovarian -15.6% | OVCAR-3 ovarian -87.1% | T-47D breast -71% | BT-549 breast -45.3% | SW-620 colon -78.6% | MCF7 breast -25% | HCT-116 colon -28.6%
inactive: OVCAR-5 ovarian 18.6% | OVCAR-4 ovarian 36.8% | SK-OV-3 ovarian 54.5% | HS 578T breast 51.8% | NCI/ADR-RES ovarian 14.2% | MDA-MB-435 melanoma 13.1% | HCC-2998 colon 69% | KM12 colon 54.9%
